# Where “and” joins values, the source holds several entries; their conditions need not be identical. Equal values may be shown once. Calls of active or inactive are those of the source. Rule as the data show it, unless noted: active = inhibition above about 80%; inactive = the rest.
# What was measured:
# [1] = LFS_MB_P medulloblastoma growth inhibition, cell-based, chromothripsis tumors, cisplatin or BGB combos (AID 1671449); settings: LFS_MB_P medulloblastoma cells;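 also: cells exposed for 96 hours; 0% = vehicle DMSO and 100% = killing by high DMSO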
# [2] = HDN33 neuroblastoma growth inhibition, cell-based, chromothripsis tumors, cisplatin or BGB combos (AID 1671450); settings: HDN33 neuroblastoma cells, stronger effect = higher value;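 also: cells exposed to compound for four days; 0% = vehicle DMSO and 100% = cell killing by high DMSO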
# [3] = ICB984 medulloblastoma cell growth inhibition, synergistic combos for chromothripsis tumors, cisplatin or BGB combos (AID 1671451; call rule not given here;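 also: cells exposed for 96 hours before readout; 0% = vehicle DMSO and 100% = killing by high DMSO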); settings: ICB984 medulloblastoma cells, drug combinations, stronger effect = higher value
# [4] = LFS_MB_1R medulloblastoma cell growth inhibition, synergistic combos for chromothripsis tumors, cisplatin or BGB combos (AID 1671452); settings: LFS_MB_1R medulloblastoma cells, stronger effect = higher value;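 also: cells exposed for 96 hours before readout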
# [5] = HTB85 osteosarcoma cell growth inhibition, synergistic combos for chromothripsis tumors, BGB or cisplatin IC20 combos (AID 1671453); settings: HTB85 osteosarcoma cells, drug combinations, stronger effect = higher value;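 also: cells exposed for 96 hours before readout; 0% = vehicle DMSO and 100% = high DMSO killing control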
# [6] = CRL2098 osteosarcoma cell growth inhibition, synergistic combos for chromothripsis tumors, BGB or cisplatin IC20 combos (AID 1671454); settings: CRL2098 osteosarcoma cells, drug combinations, stronger effect = higher value;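 also: cells exposed for 96 h before readout; 0% = vehicle DMSO and 100% = killing by high DMSO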
# [7] = HD-MB03 medulloblastoma cell growth inhibition, synergistic combos for chromothripsis tumors, BGB or cisplatin IC20 combos (AID 1671455; in the data active = inhibition above about 83%;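 also: 0% = vehicle DMSO and 100% = high DMSO as cytotoxic control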); settings: HD-MB03 medulloblastoma cells, stronger effect = higher value
# [8] = UWB1.289 ovarian carcinoma cell growth inhibition, synergistic combos for chromothripsis tumors, BGB or cisplatin combos (AID 1671456); settings: UWB1.289 ovarian carcinoma cells, stronger effect = higher value;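 also: cells exposed to compound for four days; 0% = vehicle DMSO and 100% = killing by high DMSO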
# [9] = LFS_MB_2R medulloblastoma cell growth inhibition, synergistic combos for chromothripsis tumors, cisplatin combos (AID 1671457); settings: LFS_MB_2R medulloblastoma cells, stronger effect = higher value;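 also: cells exposed to compound for four days before readout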
# [10] = MDA-MB-436 breast carcinoma cell growth inhibition, synergistic combos for chromothripsis tumors, BGB or cisplatin combos (AID 1671458; call rule not given here;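 also: cells exposed for 96 hours; 0% = vehicle DMSO and 100% = killing by high DMSO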); settings: MDA-MB-436 breast carcinoma growth inhibition, drug combinations, stronger effect = higher value
# [11] = UWB1.289_BRCA1 ovarian cancer growth, cell-based, BGB or cisplatin combinations (AID 1671459); settings: UWB1.289 BRCA1 ovarian carcinoma, drug combinations, stronger effect = higher value
# [12] = human astrocyte viability loss, single and combined drugs, cytotoxicity control for chromothriptic childhood tumor combination screen, cell-based, BGB or cisplatin IC20 combos (AID 1671460); settings: Human astrocytes, drug combinations, stronger effect = higher value;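 also: cells exposed to compounds for 96 hours before viability readout; 0% = vehicle and 100% = killing control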
# [13] = growth inhibition of BT084 medulloblastoma cells, cell-based, ICGC_MB145, cisplatin and BGB IC40 combos (AID 1671461); settings: drug combinations, stronger effect = higher value;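 also: cells exposed to drugs for 96 hours; 0% = vehicle DMSO and 100% = high DMSO full killing control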
# [14] = growth inhibition of RCMB18 medulloblastoma cells, cell-based, cisplatin and BGB IC40 combos (AID 1671462); settings: stronger effect = higher value;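 also: cells exposed to compound for four days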
# [15] = growth inhibition of CRL1545 osteosarcoma cells, cell-based, cisplatin and BGB IC20 combos (AID 1671464); settings: stronger effect = higher value;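 also: cells exposed to compound for 96 hours before readout; 0% = vehicle DMSO and 100% = high DMSO killing control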
# [16] = at 0.5 µM, stronger effect = higher value
# [17] = measured here: combination with BGB IC20, at 0.005 µM
# [18] = measured here: combination with BGB IC40, at 0.005 µM
# [19] = measured here: combination with BGB IC40, at 0.05 µM
# [20] = measured here: combination with cisplatin, at 0.5 µM, stronger effect = higher value
# [21] = measured here: combination with cisplatin, at 5 µM, stronger effect = higher value
# [22] = measured here: with BGB IC20 combination, at 0.5 µM
# [23] = measured here: with cisplatin IC20 combination, at 0.5 µM
# [24] = measured here: 5 uM single agent, at 5 µM
# [25] = measured here: combination with cisplatin, at 0.5 µM
# [26] = measured here: combination with cisplatin, at 5 µM
# [27] = measured here: with BGB IC20, at 0.5 µM
# [28] = measured here: with BGB IC20, at 5 µM
# [29] = measured here: with cisplatin IC20, at 0.5 µM
# [30] = measured here: with cisplatin IC20, at 5 µM
# [31] = measured here: combination with BGB at IC20, at 0.5 µM
# [32] = measured here: combination with cisplatin at IC20, at 0.5 µM
# [33] = measured here: combo with BGB at IC20, at 0.5 µM
# [34] = measured here: combo with cisplatin at IC20, at 0.5 µM
# [35] = measured here: inhibition with BGB combination, at 0.05 µM
# [36] = measured here: inhibition with cisplatin combination, at 0.05 µM
# [37] = measured here: BGB combination, at 0.5 µM
# [38] = measured here: BGB combination, at 5 µM
# [39] = measured here: cisplatin combination, at 0.5 µM
# [40] = measured here: cisplatin combination, at 5 µM
# [41] = BGB combination, concentration series, at 5 µM
# [42] = cisplatin combination, concentration series, at 5 µM
# [43] = measured here: combo with BGB IC20, at 0.5 µM
# [44] = measured here: combo with cisplatin IC20, at 0.5 µM
# [45] = cisplatin combination, at 0.5 µM
# [46] = measured here: BGB IC40 combination 0.05 uM, at 0.05 µM
# [47] = measured here: BGB IC40 combination, at 0.05 µM
compound,measurement,setting,value
NC(=O)c1ncn(C2OC(CO)C(O)C2O)c1O (stereo unspecified),inhibition,[1]; [16],-12.6% (inactive)
same,inhibition,[1]; [17],-7.32%
same,inhibition,[1]; [18],-2.51%
same,inhibition,[1]; [19],-10.8%
same,inhibition,[1]; [20],-6.4%
same,inhibition,[1]; [21],-30%
same,inhibition,"[2]; BGB combo, at 5 µM",5.04%
same,inhibition,[2]; at 0.5 µM,6.65% (inactive)
same,inhibition,"[2]; cisplatin combo, at 5 µM",-12.8%
same,inhibition,[2]; [22],16.7%
same,inhibition,[2]; [23],12.5%
same,inhibition,"[2]; single agent, at 5 µM",-11%
same,inhibition,"[3]; BGB IC20 combo, at 0.005 µM",6.56%
same,inhibition,"[3]; BGB IC40 combo, at 0.005 µM",-22.2%
same,inhibition,"[3]; BGB IC40 combo, at 0.05 µM",-25%
same,inhibition,[3]; at 0.5 µM,-19.3% (inactive)
same,inhibition,"[3]; cisplatin combo, at 0.05 µM",-25%
same,inhibition,"[3]; cisplatin combo, at 0.5 µM",-21.3%
same,inhibition,"[3]; cisplatin combo, at 5 µM",9.18%
same,inhibition,[3]; [24],-10.8%
same,inhibition,[4]; at 0.5 µM,-1.69% (inactive)
same,inhibition,[4]; [19],11.9%
same,inhibition,[4]; [25],14.5%
same,inhibition,[4]; [26],1.36%
same,inhibition,[5]; at 0.5 µM,-21.2% (inactive)
same,inhibition,[5]; [27],-45.8%
same,inhibition,[5]; [28],-14%
same,inhibition,[5]; [29],-13.3%
same,inhibition,[5]; [30],26.5%
same,inhibition,"[5]; single agent, at 5 µM",4.97%
same,inhibition,[6]; at 0.5 µM,-22.6% (inactive)
same,inhibition,[6]; [31],-31.9%
same,inhibition,[6]; [32],-21.8%
same,inhibition,[7]; at 0.5 µM,-5.96% (inactive)
same,inhibition,[7]; [33],-11.6%
same,inhibition,[7]; [34],0.212%
same,inhibition,[8]; at 0.5 µM,2.16% (inactive)
same,inhibition,[8]; [35],-15.4%
same,inhibition,[8]; [36],-3.17%
same,inhibition,[9]; at 0.5 µM,-17.9% (inactive)
same,inhibition,[9]; [25],-10.4%
same,inhibition,[9]; [26],-9.64%
same,inhibition,[10]; at 0.5 µM,-15.6% (inactive)
same,inhibition,[10]; [37],-16%
same,inhibition,[10]; [38],-1.99%
same,inhibition,[10]; [39],-28.5%
same,inhibition,[10]; [40],-10.8%
same,inhibition,[11]; [41],5.96%
same,inhibition,[11]; at 0.5 µM,2.34% (inactive)
same,inhibition,[11]; [42],12.4%
same,inhibition,[12]; at 0.5 µM,-5.39% (inactive)
same,inhibition,[12]; [43],-5.58%
same,inhibition,[12]; [44],-13.5%
same,inhibition,[13]; at 0.5 µM,-0.897% (inactive)
same,inhibition,[13]; [45],6.23%
same,inhibition,"[13]; cisplatin combination, at 5 µM",-20.7%
same,inhibition,[13]; [46],5.17%
same,inhibition,"[13]; single agent, at 5 µM",-12.6%
same,inhibition,[14]; at 0.5 µM,-9.69% (inactive)
same,inhibition,"[14]; cisplatin combo, at 5 µM",0.143%
same,inhibition,[14]; [47],-17.2%
same,inhibition,[14]; [25],9.55%
same,inhibition,"[14]; single agent, at 5 µM",-31.2%
same,inhibition,[15]; at 0.5 µM,-13.2% (inactive)
same,inhibition,[15]; [22],2.45%
same,inhibition,[15]; [23],-21%
same,inhibition,"[15]; single agent, at 0.05 µM",13%
same,inhibition,"[15]; single agent, at 5 µM",22.2%
Nc1nc(NC2CC2)c2ncn(C3C=CC(CO)C3)c2n1 (stereo unspecified),inhibition,[1]; [16],18.6% (inactive) and 9.78% (inactive)
same,inhibition,[1]; [17],-10.2% and -25.3%
same,inhibition,[1]; [18],-2.6% and -37.7%
same,inhibition,[1]; [19],-13.2% and -43.3%
same,inhibition,[1]; [20],0.791% and -12%
same,inhibition,[1]; [21],42.6% and 20.9%
same,inhibition,"[2]; BGB combo, at 5 µM",7.05% and 3.14%
same,inhibition,[2]; at 0.5 µM,-27.8% (inactive) and -12.2% (inactive)
same,inhibition,"[2]; cisplatin combo, at 5 µM",15.9% and 16.9%
same,inhibition,[2]; [22],-24.7% and -14%
same,inhibition,[2]; [23],-37.5% and -12%
same,inhibition,"[2]; single agent, at 5 µM",15.7% and 29.8%
same,inhibition,"[3]; BGB IC20 combo, at 0.005 µM",-32.2% and 1.07%
same,inhibition,"[3]; BGB IC40 combo, at 0.005 µM",-10% and -27%
same,inhibition,"[3]; BGB IC40 combo, at 0.05 µM",11.7% and 20.9%
same,inhibition,[3]; at 0.5 µM,-15.2% (inactive) and -19.6% (inactive)
same,inhibition,"[3]; cisplatin combo, at 0.05 µM",9.21% and 18%
same,inhibition,"[3]; cisplatin combo, at 0.5 µM",-8.32% and -16.8%
same,inhibition,"[3]; cisplatin combo, at 5 µM",-66.5% and -40.2%
same,inhibition,[3]; [24],-33.4% and -23.1%
same,inhibition,[4]; at 0.5 µM,-29.4% (inactive) and -14.1% (inactive)
same,inhibition,[4]; [19],-41.9% and -20.2%
same,inhibition,[4]; [25],-65.7% and -24.2%
same,inhibition,[4]; [26],10.3% and 37.7%
same,inhibition,[5]; at 0.5 µM,-22.4% (inactive) and -2.82% (inactive)
same,inhibition,[5]; [27],-29.8% and -5.83%
same,inhibition,[5]; [28],-10.5% and 18.8%
same,inhibition,[5]; [29],-25.7% and -8.4%
same,inhibition,[5]; [30],3.54% and 48.9%
same,inhibition,"[5]; single agent, at 5 µM",15.5% and 29.1%
same,inhibition,[6]; at 0.5 µM,-73.4% (inactive) and -21.7% (inactive)
same,inhibition,[6]; [31],-122% and -23.9%
same,inhibition,[6]; [32],-57% and -77.8%
same,inhibition,[7]; at 0.5 µM,-12.2% (inactive) and -6.69% (inactive)
same,inhibition,[7]; [33],-5.41% and -19.4%
same,inhibition,[7]; [34],-23.6% and 5.04%
same,inhibition,[8]; at 0.5 µM,-7.07% (inactive) and -1.31% (inactive)
same,inhibition,[8]; [35],-16.1% and -7.54%
same,inhibition,[8]; [36],-20.7% and -16.3%
same,inhibition,[9]; at 0.5 µM,-0.03% (inactive) and -16.7% (inactive)
same,inhibition,[9]; [25],2.24% and -15.7%
same,inhibition,[9]; [26],-15.7% and 24.3%
same,inhibition,[10]; at 0.5 µM,0.7% (inactive) and -5.22% (inactive)
same,inhibition,[10]; [37],5.51% and -4.19%
same,inhibition,[10]; [38],23.6% and 15.9%
same,inhibition,[10]; [39],-6.39% and -11.5%
same,inhibition,[10]; [40],25.3% and 12.2%
same,inhibition,[11]; [41],21.9% and 44.1%
same,inhibition,[11]; at 0.5 µM,-6.63% (inactive) and -4.62% (inactive)
same,inhibition,[11]; [42],36% and 67.6%
same,inhibition,[12]; at 0.5 µM,-19.5% (inactive) and 11.5% (inactive)
same,inhibition,[12]; [43],-10.8% and 10%
same,inhibition,[12]; [44],-38.1% and 8.23%
same,inhibition,[13]; at 0.5 µM,-4.33% (inactive) and -11.9% (inactive)
same,inhibition,[13]; [45],6.28% and -30.6%
same,inhibition,"[13]; cisplatin combination, at 5 µM",27.2% and 36.5%
same,inhibition,[13]; [46],4.8% and -24.4%
same,inhibition,"[13]; single agent, at 5 µM",29.7% and 30.5%
same,inhibition,[14]; at 0.5 µM,-22.8% (inactive) and -12.3% (inactive)
same,inhibition,"[14]; cisplatin combo, at 5 µM",15.1% and 15.7%
same,inhibition,[14]; [47],-23.6%
same,inhibition,[14]; [25],-50.2% and -0.496%
same,inhibition,"[14]; single agent, at 5 µM",16.3% and 21.5%
same,inhibition,[15]; at 0.5 µM,-22.4% (inactive) and -10.8% (inactive)
same,inhibition,[15]; [22],-35.1% and -4.57%
same,inhibition,[15]; [23],-18.6% and -15.8%
same,inhibition,"[15]; single agent, at 0.05 µM",-49.6% and -25.5%
same,inhibition,"[15]; single agent, at 5 µM",-7.83% and 23.5%
